HSV replic up – increases HSV replication in cells; HSV replication augmentation in cells, fold increase; maximum fold increase; 220,000 compounds, 0.005% hits; AID 1956; in the data active means maximum fold increase above about 1.5; inconclusive means no clear call, values can overlap the other calls; tested in PC3 cells
TAG inh – inhibitors of triacylglycerol accumulation | H9c2 cells, Nile Red lipid (TAG) fluorescence; cells loaded with 200 µM oleic acid | inhibition, % at 12.5 µM | 230,000 compounds, 0.66% hits | AID 651582;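 active means pattern-corrected inhibition of lipid staining of at least 50% with the nuclear-stain viability signal not falling by more than 50%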
GC-B act – GC-B (human) receptor activation; HEK293-GC-B cells, CNP EC30, cGMP TR-FRET; 0% at EC30 CNP, 100% saturating CNP; P20594; AID 1920062; activation, % at 10 µM; 370,000 compounds, 0.11% hits;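 active means activation at 10 µM reaching about 35% in either raw or pattern-adjusted values, limit read from the data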
Efflux pump mplx – blocks antifungal efflux pumps in multiplex yeast assay. S. cerevisiae Candida pump triplex, Nile Red efflux. 330,000 compounds, 0.44% hits. AID 485275. inhibition, % at 10 µM;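 active means plate passing quality check with inhibition over a set limit, or well fluorescence over plate mean plus 4 SD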;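 further: Nile Red retained in pooled yeast measured as flow cytometry median fluorescence; higher means more Nile Red kept so more efflux inhibition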
A1 inh – inhibitors of the anti-apoptotic protein A1, read as caspase activation. caspase activation, % (no concentration beside the values). 330,000 compounds, 0.066% hits. MEF A1-2A-BIM cells, Caspase-Glo 3/7 luminescence, 3 h; percent of clofoctol response, vehicle zero;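 active means over half of replicate activation scores above 10%, or exactly half above 10 with the replicate mean above 10; inconclusive means replicate mean below 10 yet half the replicates above 10; inactive means over half of replicates below 10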
NPR1 activator – GC-A (human) enzyme activation. P16066. HEK293 GC-A cells, cGMP TR-FRET, EC30 ANP; 0% at EC30 ANP, 100% saturating ANP. activation, % at 10 µM. 370,000 compounds, 0.14% hits. AID 1671463; in the data active means activation above about 40%
Target sequence (P16066 whole entry, looked up): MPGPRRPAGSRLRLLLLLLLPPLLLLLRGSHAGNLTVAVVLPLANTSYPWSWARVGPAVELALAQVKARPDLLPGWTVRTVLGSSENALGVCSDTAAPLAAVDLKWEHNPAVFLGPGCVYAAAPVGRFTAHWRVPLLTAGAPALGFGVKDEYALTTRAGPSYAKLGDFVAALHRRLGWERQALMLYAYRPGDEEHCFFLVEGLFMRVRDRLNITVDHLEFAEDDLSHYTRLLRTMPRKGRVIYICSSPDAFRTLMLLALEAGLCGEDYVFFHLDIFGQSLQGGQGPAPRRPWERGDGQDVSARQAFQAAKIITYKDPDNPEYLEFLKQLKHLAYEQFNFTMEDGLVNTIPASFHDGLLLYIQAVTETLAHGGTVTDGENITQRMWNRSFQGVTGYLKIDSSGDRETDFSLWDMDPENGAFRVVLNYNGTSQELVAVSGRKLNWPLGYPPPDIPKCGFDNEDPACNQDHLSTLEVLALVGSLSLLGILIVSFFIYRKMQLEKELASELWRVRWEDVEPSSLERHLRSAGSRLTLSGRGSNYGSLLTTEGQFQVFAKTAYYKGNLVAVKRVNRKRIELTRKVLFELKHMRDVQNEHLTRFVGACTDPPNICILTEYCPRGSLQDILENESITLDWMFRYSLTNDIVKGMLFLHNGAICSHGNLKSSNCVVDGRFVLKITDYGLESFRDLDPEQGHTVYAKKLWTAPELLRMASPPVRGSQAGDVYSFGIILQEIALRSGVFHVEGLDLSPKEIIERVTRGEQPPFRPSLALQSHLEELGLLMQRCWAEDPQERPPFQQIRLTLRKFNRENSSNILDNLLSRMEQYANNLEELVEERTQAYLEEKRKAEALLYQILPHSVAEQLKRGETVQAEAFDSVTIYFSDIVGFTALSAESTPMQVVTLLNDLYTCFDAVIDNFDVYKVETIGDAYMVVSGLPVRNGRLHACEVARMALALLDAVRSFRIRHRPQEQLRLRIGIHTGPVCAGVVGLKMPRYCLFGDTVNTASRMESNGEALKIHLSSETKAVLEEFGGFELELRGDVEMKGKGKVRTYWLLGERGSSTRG
H9c2 TAG conf – confirmation of triacylglycerol accumulation inhibitors; shares compounds with TAG inh; H9c2 lipid accumulation, Nile Red fluorescence; cells loaded with 200 µM oleic acid; inhibition, % at 12.5 µM; 990 compounds, 71% hits;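 active means mean inhibition across replicates of 40% or more; inactive means mean inhibition below 40%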
Of the large screens only hits and unclear results are named; the others gave an inactive call (follow-up assays come after a bar, where shown). Hits are enriched below; roughly 1% of the tested compounds scored in any of these assays.

COc1cc(C#Cc2c(-c3cncn3C)n(C)c3ccc(-c4ccc(OC)c(OC)c4)cc23)cc(OC)c1	TAG inh 70 (no result: HSV replic up) | H9c2 TAG conf 69
O=[N+]([O-])c1ccc(N/N=C/c2cn(-c3ccccc3)nc2-c2ccccc2)cc1	HSV replic up inconclusive
O=C(Nc1nc(-c2ccccc2)cs1)C1CCCN(S(=O)(=O)c2cccc([N+](=O)[O-])c2)C1 (centres undefined)	TAG inh 62 | H9c2 TAG conf 47
Cn1cccc1Cc1nnc(SCC(=O)NCCc2ccccc2)n1C	none
CCC1SC2=NC(C)=C(C(=O)OCC(C)C)C(/C=C/c3ccccc3OC)N2C1=O (centres undefined)	TAG inh 72 | H9c2 TAG conf inactive
Cc1ccc(CN2CCSc3ccc(C(=O)NC4CCN(Cc5ccccc5)CC4)cc32)cc1	none
O=C(N/N=C/c1ccc([N+](=O)[O-])o1)C(O)c1ccccc1 (centres undefined)	none
Cc1onc(-c2ccc(Cl)cc2Cl)c1-c1csc(N/N=C/c2ccccc2Cl)n1	TAG inh 57 | H9c2 TAG conf inactive
CCn1c(SCC(=O)Nc2ccc(C(=O)OC)cc2)nnc1-c1cccc(Cl)c1	none (no result: HSV replic up, TAG inh, Efflux pump mplx, A1 inh)
CC(C)n1nnnc1C1(C)CCSCC(=O)N1Cc1cccc(C(F)(F)F)c1 (centres undefined)	none (no result: HSV replic up, TAG inh, Efflux pump mplx, A1 inh)
CC(C)(Oc1ccc(Cl)cc1)C(=O)Nc1ccc2oc(-c3ccncc3)nc2c1	TAG inh 56.6 | H9c2 TAG conf 46.4
Cc1ccc(-n2c(SCC(=O)c3ccc4c(c3)OCO4)nc3ccccc3c2=O)cc1	none (no result: HSV replic up, TAG inh, Efflux pump mplx, A1 inh)
Cc1cccc2c(C(=O)N3CCN(c4ccccc4)CC3)cc(-c3ccncc3)nc12	TAG inh 60.2 (no result: HSV replic up) | H9c2 TAG conf 76.6
O=C(NC(=S)Nc1cccc2ncccc12)c1ccco1	none
COc1ccc(C(CCN2CCCC(C)C2)c2c(OC)cc(OC)c3c(C)cc(=O)oc23)cc1 (centres undefined)	none
CCOC(=O)[C@@]12CCCC3=C1N(CCC3)C(=O)[C@H]2CC(=O)N1CCC(c2ccccc2)CC1	none (no result: HSV replic up, TAG inh, Efflux pump mplx, A1 inh)
O=C(C[C@H]1C[C@H](C(=O)N2CCCCC2)[C@@]2(CCc3ccccc3)c3[nH]c4ccc(Cl)cc4c3CCN2C1=O)NCc1ccco1	none (no result: HSV replic up, A1 inh)
COc1ccc2[nH]c3c(c2c1)CCN1C(=O)C(CC(=O)NCc2cccc(C(F)(F)F)c2)C[C@H](C(=O)N2CCCCC2)[C@@]31CCc1ccccc1 (some centres undefined)	TAG inh 102.3 (no result: HSV replic up, A1 inh) | H9c2 TAG conf 90.0
CSc1nc(N)c(C#N)c(-c2ccc(Cl)cc2)c1C#N	none
COc1cc(Cn2c(-c3nonc3N)nc3ccccc32)ccc1C	TAG inh 66.0 | H9c2 TAG conf 62.3
CCOC(=O)c1c(C)[nH]c(-c2csc(N)n2)c1C	TAG inh 64 (no result: GC-B act, Efflux pump mplx, A1 inh, NPR1 activator) | H9c2 TAG conf inactive
C[C@@H]1CCCN1c1ccc2c(c1)OCCCN(C1CC1)S2(=O)=O	none (no result: HSV replic up, TAG inh, Efflux pump mplx, A1 inh)
O=C(Nc1nc(-c2ccccc2)cs1)C1CCCN(S(=O)(=O)c2ccccc2)C1 (centres undefined)	none (no result: TAG inh, A1 inh)
CCCCOc1ccccc1C1CC(=O)NC2=C1C(=O)CCC2 (centres undefined)	TAG inh 71 (no result: HSV replic up) | H9c2 TAG conf 66
COc1cc(NC(=O)c2cc([N+](=O)[O-])ccc2NC(=O)CN2CCN(c3ccccn3)CC2)cc(OC)c1	TAG inh 60 (no result: HSV replic up) | H9c2 TAG conf 79
O=S(=O)(N[C@H]1CCCC[C@@H]1N1CCOCC1)c1ccc(Cl)cc1	none (no result: HSV replic up, TAG inh, Efflux pump mplx, A1 inh)
O=C(O)c1cccc(-c2ccc(/C=N/Nc3ccc([N+](=O)[O-])cc3)o2)c1	HSV replic up inconclusive
CCOc1ccc(NC(=O)c2ccc(NC(=O)CSc3nc4ccccc4c(=O)[nH]3)cc2)cc1	TAG inh 61 | H9c2 TAG conf 63
Cc1ccc(-n2c(=O)[nH]c3cc(C(=O)NC4CCN(Cc5ccccc5)CC4)ccc3c2=O)cc1	TAG inh 75 | H9c2 TAG conf inactive
O=C(O)c1cc(S(=O)(=O)N2CCCCC2)sc1Cl	none (no result: TAG inh)
CN(C)CCCNC(=O)C[C@H]1C[C@H](C(=O)N2CCCCC2)[C@@]2(CCc3ccccc3)c3[nH]c4cc(-c5ccco5)ccc4c3CCN2C1=O	TAG inh 57 (no result: HSV replic up, A1 inh) | H9c2 TAG conf 70
O=C(C[C@H]1C[C@H](C(=O)N2CCCCC2)[C@@]2(CCc3ccccc3)c3[nH]c4ccc(Cl)cc4c3CCN2C1=O)NCc1cccc(C(F)(F)F)c1	TAG inh 102.4 (no result: HSV replic up, A1 inh) | H9c2 TAG conf 100.3
CC(C)c1ccccc1NC(=O)[C@@H]1CCCN1S(=O)(=O)c1cccc2cccnc12	none (no result: HSV replic up, TAG inh, Efflux pump mplx, A1 inh)
CN(C)CCCNC(=O)C[C@H]1C[C@H](C(=O)N2CCCCC2)[C@@]2(C)c3[nH]c4cc(-c5ccco5)ccc4c3CCN2C1=O	TAG inh 58 (no result: HSV replic up, A1 inh) | H9c2 TAG conf inactive
CCOc1ccc(-n2c(SCc3nc4ccccc4[nH]3)nnc2-c2cccc(Cl)c2)cc1	none (no result: HSV replic up, TAG inh, Efflux pump mplx, A1 inh)
O=[N+]([O-])c1ccc(/C=N/Nc2ncccc2[N+](=O)[O-])s1	TAG inh 64.3 (no result: HSV replic up) | H9c2 TAG conf inactive
Nc1nc2ncccc2cc1C(=O)c1c[nH]c2ccccc12	none (no result: HSV replic up, TAG inh, Efflux pump mplx, A1 inh)
Cc1ccc(C(=O)CC2(O)C(=O)N(CCc3ccccc3)c3ccc(Br)cc32)o1 (centres undefined)	TAG inh 51.0 | H9c2 TAG conf inactive
C=CCN1C(=O)[C@@H](CC(=O)NCc2cccc(C(F)(F)F)c2)[C@]2(C(=O)OCC)CCCCC/C=C/12	none (no result: HSV replic up, TAG inh, Efflux pump mplx, A1 inh)
CC(C)(C)c1csc(NNC(=O)c2ccc(Br)cc2)n1	TAG inh 55 | H9c2 TAG conf inactive
Cc1ccc([N+](=O)[O-])cc1-c1ccc(/C=N/NC(=O)c2cc3c(ccc4ccccc43)o2)o1	none (no result: HSV replic up, TAG inh)
C/C=N/NC(=O)c1cc(Br)ccc1O	none (no result: TAG inh)
COc1cc(-c2ccc3oc(-c4cccc(C)c4)c(C#CC4(O)CCCCC4)c3c2)cc(OC)c1OC	TAG inh 51 (no result: HSV replic up) | H9c2 TAG conf 53
CC(C)n1cc(/C=C2/NC(=O)N(c3cccc(Cl)c3)C2=O)c2ccccc21	TAG inh 55 | H9c2 TAG conf inactive
CCOC(=O)c1cc(-c2ccccc2)sc1NC(=O)COC(=O)c1cccc(S(N)(=O)=O)c1	TAG inh 78 | H9c2 TAG conf 68

Compound activity: PubChem, several laboratories
